Screen size: about 310,000 compounds; about 14,000 (4.5%) showed an effect of 50% or more. The effect is printed as a negative number. For the sample, strong results were picked, then their nearest neighbours and some compounds at random.
Target: human ether-à-go-go-related gene (hERG) potassium channel (human, UniProt Q12809)
Assay: primary screen, population patch clamp on CHO cells stably expressing hERG; higher = less effect of the substance
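Further: peak tail current of the secondary pulse compared with the same well before compound.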

Sequence of human ether-à-go-go-related gene (hERG) potassium channel (Q12809 whole entry, looked up): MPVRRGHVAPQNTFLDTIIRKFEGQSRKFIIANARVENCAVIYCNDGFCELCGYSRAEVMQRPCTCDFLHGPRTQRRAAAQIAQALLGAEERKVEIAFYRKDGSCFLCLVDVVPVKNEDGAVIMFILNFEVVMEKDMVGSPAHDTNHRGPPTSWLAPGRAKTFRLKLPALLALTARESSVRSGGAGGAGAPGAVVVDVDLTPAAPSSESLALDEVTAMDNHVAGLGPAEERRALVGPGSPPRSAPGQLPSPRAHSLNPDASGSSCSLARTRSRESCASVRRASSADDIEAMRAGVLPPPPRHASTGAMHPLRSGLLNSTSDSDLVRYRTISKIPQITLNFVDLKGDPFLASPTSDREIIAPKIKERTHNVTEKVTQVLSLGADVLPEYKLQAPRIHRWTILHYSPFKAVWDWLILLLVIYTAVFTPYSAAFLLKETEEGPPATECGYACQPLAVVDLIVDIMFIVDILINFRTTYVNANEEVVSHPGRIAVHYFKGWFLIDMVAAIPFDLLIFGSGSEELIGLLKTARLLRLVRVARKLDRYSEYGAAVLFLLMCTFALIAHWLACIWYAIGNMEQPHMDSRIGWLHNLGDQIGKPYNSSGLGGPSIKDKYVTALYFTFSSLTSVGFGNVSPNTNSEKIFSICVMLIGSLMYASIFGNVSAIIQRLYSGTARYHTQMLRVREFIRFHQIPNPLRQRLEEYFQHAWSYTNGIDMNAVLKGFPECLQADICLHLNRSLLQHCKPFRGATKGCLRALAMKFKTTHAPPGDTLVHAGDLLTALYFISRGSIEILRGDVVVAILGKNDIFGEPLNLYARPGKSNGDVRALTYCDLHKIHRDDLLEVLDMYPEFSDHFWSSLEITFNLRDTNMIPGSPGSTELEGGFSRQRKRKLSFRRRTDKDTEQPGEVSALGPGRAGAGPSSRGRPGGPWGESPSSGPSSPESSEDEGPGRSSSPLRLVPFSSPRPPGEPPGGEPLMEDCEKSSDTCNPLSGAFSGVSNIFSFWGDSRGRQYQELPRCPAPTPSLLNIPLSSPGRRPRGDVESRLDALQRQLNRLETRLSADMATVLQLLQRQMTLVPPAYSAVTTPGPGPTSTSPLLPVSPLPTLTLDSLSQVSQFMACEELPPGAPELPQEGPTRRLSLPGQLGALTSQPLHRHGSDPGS

SMILES | hERG current change (%, negative = inhibition) at 10uM [%]
CC(C)CNc1nc(N)c([N+](=O)[O-])c(N2CCCCCC2)n1 | -0.987
CCOC(=O)c1c(NC(=O)c2cccc(N3C(=O)CCC3=O)c2)sc2c1CCN(CC)C2.Cl | -31.5
COc1cccc(CC(=O)OCC(=O)NC2(C#N)CCCCC2)c1 | 16.5
CCC(=O)N=c1sc2ccccc2n1-c1ccccc1 | 17.8
Cl.NNc1nc(-c2ccccc2)cs1 | 29.7
c1ccc2c(N3CCCCC3)nc(N3CCCCC3)nc2c1 | -39.1
CCN(CC)CCNC(=O)c1cc(Nc2ccc(OC)c(OC)c2)nc2ccccc12 | -23.8
COc1nnc(-c2ccc(C)c(S(N)(=O)=O)c2)c2ccccc12 | 4.8
CC(NC(=O)CN1c2cccc3cccc(c23)S1(=O)=O)c1ccc(S(N)(=O)=O)cc1 (centres unmarked) | -25.1
Cc1ccc(S(=O)(=O)N2CCC3(CC2)CC(=O)c2ccccc2O3)cc1 | -25.7
COc1ccc(C(=O)C2CCCN(Cc3ccsc3)C2)cc1OC (centres unmarked) | -73.8
Cc1cc(N=Nc2ccc(Cl)cc2)cc(CN2CCOCC2)c1O | 11.6
O=C(Nc1cc(=O)[nH]c2ncnn12)c1ccccc1F | 11
Cc1cccc(-n2ncc(C#N)c2-n2cccc2)c1 | -5.85
CCCCCCC(O)(CCN1CCCCC1)c1ccccc1.Cl (centres unmarked) | -70.3
CC(C)(C)NCc1cc(Br)ccc1OCc1cccs1.Cl | -52.5
CCn1cc(C(=O)O)c(=O)c2cnc(N3CCN(C(=S)Nc4ccc(F)cc4)CC3)nc21 | 13.3
COCCCNC(=O)CCc1nnc2ccc(N3CCC(C)CC3)nn12 | 10.9
COC(=O)c1ccc(N2CCOCC2)c(NC(=O)c2cccs2)c1 | -5.27
COc1ccc(C(=O)NC(C)c2nnc(SCC(=O)NC3=NCCS3)n2C)cc1 (centres unmarked) | 15.3
Cc1csc2c(NC3CCN(Cc4ccccc4)CC3)ncnc12 | -31.8
O=c1c2ccccc2nc2n1CCCCC2 | -4.17
CC(=O)Nc1cccc(NC(=O)CSc2nccn2Cc2ccco2)c1 | 14
Fc1ccc(-[n+]2nc(Nc3ccccc3)sc2-c2c(Cl)cccc2Cl)cc1.[Cl-] | -64
CCCC1=C(C(=O)OCC)C(c2ccc(F)cc2)n2ncnc2N1 (centres unmarked) | -21.3
OCCC1CN(Cc2cccc3c2OCO3)CCN1Cc1ccccc1 (centres unmarked) | -3.38
CN(C)c1ccc(N/C=C/C(=O)C(C)(C)C)cc1 | 15.9

SMILES | hERG current change (%, negative = inhibition) at 10uM [%]
CCN1CCN(C(=O)c2c(-c3c(Cl)cccc3Cl)noc2C)CC1 | 20.9
CCN(C(=O)COC(=O)C1CCN(S(=O)(=O)c2cccs2)CC1)c1ccccc1 | 22
O=C(Nn1cnnc1)c1ccc(Br)s1 | 13.9
COC(=O)N/N=C/c1ccc(-c2cccc(Cl)c2)o1 | -3.5
CCOC(=O)c1ccc[n+](CC(=O)Nc2ccccc2OC(F)F)c1.[Cl-] | 4.85
O=C(Cc1coc2cc3c(cc12)CCC3)NC1CCCCCCC1 | 0.532
CC(C)Oc1ccc(CNC(=O)Oc2ccccc2)cc1 | 8.19
CN(CC(=O)Nc1ccc(C(N)=O)cc1)CC(=O)Nc1ccccc1Br | 11
CC(C)CCNC(=O)C1CCN(S(=O)(=O)c2ccc3c(c2)CC(C)N3C(=O)C2CCC2)CC1 (centres unmarked) | -12.7
COc1cc2nc(N(CCCN(C)C)C(=O)c3ccc(C(=O)c4ccccc4)cc3)sc2cc1OC.Cl | -70.4
O=C(O)C(=O)O.O=C(c1ccncc1)N1CCN(C2CCC(c3ccccc3)CC2)CC1 (centres unmarked) | -63.4
Cc1cccn2c(NCc3ccc4c(c3)OCO4)c(-c3ccc(O)cc3)nc12 | -22.6
CCCCN(CCCC)S(=O)(=O)c1ccc(NC(=O)CN2CCOCC2)cc1 | -53.6
COc1ccc(S(=O)(=O)N2CCOC2CNC(=O)C(=O)NCc2ccc3c(c2)OCO3)cc1 (centres unmarked) | -25.6
COC(=O)N1[C@H](C)C=C[C@]1(Cc1ccccc1)C(=O)NCCCNc1ncc(C(F)(F)F)cc1Cl | -10.5
O=C(CSCc1ccc([N+](=O)[O-])cc1)NCCSCc1ccccc1 | -70.1
COc1ccccc1N/C=C/c1onc(C)c1[N+](=O)[O-] | 1.63
O=C(Cn1cnc2c(oc3ccccc32)c1=O)c1ccccc1 | 2.38
O=C(Nc1ccccc1C(=O)N1CCN(CCO)CC1)c1cccc([N+](=O)[O-])c1 | 7
O=C(O)CCCCCNC(=O)CCn1cnc2ccccc2c1=O | 5.02
Cc1oc(-c2ccc(Cl)cc2)nc1CS(=O)CC(=O)NCCCN1CCN(Cc2ccccc2)CC1 (centres unmarked) | -62.1
Cc1cc(NC(=O)CCN2C(=O)C3C4C=CC(C4)C3C2=O)c2ccccc2n1 (centres unmarked) | 7.51
CC1Cc2ccccc2N1C(=O)c1ccc(Br)o1 (centres unmarked) | -13.1
O=C(CSc1nnc(CN2CCCCC2)n1-c1ccccc1)c1ccc2c(c1)OCO2 | -25.4
CCN(CC)CCCNC(=O)Cn1nc(-c2ccccc2)ccc1=O | -24.4
Cc1cc(C)c(Cn2ncn(-c3ccc(Br)cc3)c2=O)c(C)c1 | 19.4

Reference: publication PMC4336329 (PLoS ONE, 2015)
